From the antibiotic and cytotoxicity screens of Wong et al. (2023)
Screen size: about 39,000 compounds; about 500 (1.3%) were called active. This excerpt belongs to a sample that is enriched for actives.

test system: S. aureus RN4220; test: growth inhibition call (relative growth <= 0.2); conditions: 50 µM

SMILES	growth inhibition call
COc1ccc(S(=O)(=O)N(C)C[C@@H]2Oc3ccc(NC(=O)CCN4CCOCC4)cc3CC(=O)N([C@@H](C)CO)C[C@H]2C)cc1	inactive
COc1ccc(CC(N)C(=O)NC2C(CO)OC(n3cnc4c(N(C)C)ncnc43)C2O)cc1.Cl.Cl (stereo not given)	inactive
C[C@@H]1CN([C@@H](C)CO)C(=O)c2cccc(NC(=O)C3CCOCC3)c2O[C@H]1CN(C)Cc1ccc(C(=O)O)cc1	inactive
C[C@H](CO)N1C[C@H](C)[C@H](CN(C)S(=O)(=O)c2ccc(F)cc2)Oc2c(NC(=O)C3CCOCC3)cccc2C1=O	inactive
CN(C)[C@@H]1C(=O)[C@@H](C(N)=O)C(=O)[C@@]2(O)C(=O)[C@H]3C(=O)c4c(O)cccc4C[C@H]3C[C@@H]12	inactive
COc1ccc(S(=O)(=O)Nc2ccc3c(c2)C(=O)N([C@@H](C)CO)C[C@@H](C)[C@H](CN(C)Cc2ccc(C(F)(F)F)cc2)OCCCC[C@H](C)O3)cc1	inactive
O=C1OC2(c3ccccc31)c1cc(I)c(O)c(I)c1Oc1c2cc(I)c(O)c1I	active
C[C@H]1CN([C@@H](C)CO)C(=O)c2cc(NC(=O)Nc3ccc(C(F)(F)F)cc3)ccc2O[C@H]1CN(C)Cc1ccc2c(c1)OCO2	active
C[C@@H]1CCCCO[C@@H](CN(C)Cc2ccncc2)[C@H](C)CN([C@H](C)CO)C(=O)c2cc(NC(=O)NC3CCCCC3)ccc2O1	inactive
CC(C)[C@@H](N)c1nc2c([nH]1)CCCC2	inactive
C[C@@H]1CN([C@H](C)CO)C(=O)c2cc(NC(=O)Nc3ccc4c(c3)OCO4)ccc2O[C@@H](C)CCCCO[C@@H]1CN(C)C(=O)c1ccccc1	inactive
Cc1noc(C)c1NC(=O)Nc1ccc2c(c1)C(=O)N([C@H](C)CO)C[C@@H](C)[C@@H](CN(C)C(=O)Nc1c(C)noc1C)OCCCC[C@@H](C)O2	inactive
C[C@H](CO)N1C[C@H](C)[C@@H](CN(C)C(=O)Nc2ccc(C(F)(F)F)cc2)Oc2ccc(NC(=O)CCC(F)(F)F)cc2C1=O	active
CC(C)(Sc1cc(C(C)(C)C)c(O)c(C(C)(C)C)c1)Sc1cc(C(C)(C)C)c(O)c(C(C)(C)C)c1	inactive
C[C@@H]1CN([C@@H](C)CO)C(=O)c2cc(NC(=O)Nc3ccc(F)cc3)ccc2O[C@@H](C)CCCCO[C@@H]1CN(C)C(=O)NC1CCCCC1	inactive
Cc1noc(C)c1S(=O)(=O)Nc1ccc2c(c1)CC(=O)N([C@@H](C)CO)C[C@H](C)[C@@H](CN(C)Cc1ccncc1)O2	inactive
COC(=O)CC1C(C)(C)C(OC(C)=O)C2CC3=C4CC(=O)OC(c5ccoc5)C4(C)CCC3C1(C)C2=O (stereo not given)	inactive
C=CC[C@@H](CC(=O)N(CCO)Cc1ccccc1)C(=O)NCCOC(=O)[C@@H](CC=C)CC(=O)OC(C)(C)C	inactive
CO[C@H]1/C=C\O[C@@]2(C)Oc3c(C)c(O)c4c(c3C2=O)[C@]2(C=C(NC(=O)/C(C)=C\C=C/[C@@H](C)[C@@H](O)[C@@H](C)[C@@H](O)[C@@H](C)[C@@H](OC(C)=O)[C@@H]1C)C4=O)OCC(=O)O2	active
Cc1cc(NN)nc(SCC(=O)NN)n1	inactive
